Consider 18 compounds from PubChem BioAssay (NCATS).

Holding throughout (test): Cytotoxic Profiling of Annotated Libraries Using Quantitative High-Throughput Screening (AID 1296008); further: nearly all actives have a fitted effect of over 60% in size
Holding throughout (conditions): Five cell lines viability, CellTiter-Glo ATP luminescence, 48-72 h; max response: hits give low values
A general note: Cellular ATP, detected with luciferase, serves as a proxy for viable cell number.

The subject of experiment [1] is CRL-7250. The procedure, abridged:
(§1)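 Compounds were pin-transferred onto cells and incubated 48 or 72 hr at 37 degree Celsius, 95% humidity. CellTiter-Glo was added, plates sat 10 min at room temperature, then ATP-coupled luminescence was imaged as the viability read-out.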

For experiment [2], the system named is HEK293. A digest of the protocol: as §1
For experiment [3], the system named is HaCat. The procedure, abridged:
as §1

Experiment [4] relates to KB-3-1. A digest of the protocol: as §1
For experiment [5], the system named is NIH3T3. A digest of the protocol: as §1

Records with an inconclusive call do not appear. A number with no mark means an inactive call. The source made the active and inactive calls. The call rests on the fitted dose curve; in most records, active means well fitted inhibition curve with a large enough effect; inconclusive means small, poorly fitted or top-dose-only effect; inactive means flat fitted curve, though single readings scatter. Where a SMILES comes first, the peptide text is derived from it. [ ]: non-standard residue; d: D form. ξ: configuration not given here. ξPhe(βξ-Me) = CC(c1ccccc1)C(N)C(=O)O; GABA = NCCCC(=O)O
On the % scale 0 is the no-effect control and ±100 the full control effect; potency means the concentration at half of the fitted maximal effect.

`CC(C)=CCC[C@](C)(O)[C@H]1CC[C@]2(C)[C@@H]1[C@H](O)CC1[C@@]3(C)CC[C@H](O)C(C)(C)C3[C@@H](O[C@@H]3O[C@H](CO)[C@@H](O)[C@H](O)[C@H]3O[C@@H]3OC[C@@H](O)[C@H](O)[C@H]3O)C[C@]12C` (stereo not given in full): the max response in experiment [1] was -0.925%; in experiment [2], 4.3%; in experiment [3] it was -1.39%; in experiment [5] it was 1.41%. Further, in experiment [4], the outcome was inactive.

As for `CC(C(O)/C=C/C(C)(C)O)C1CCC2(C)C3C(=O)C=C4C(CCC(O)C4(C)C)C3(C)CCC12C` (stereo not given), the max response was -0.192% in experiment [1], -3.03% in experiment [2], -4.33% in experiment [3] and 4.41% in experiment [5]. Also, in experiment [4], the call was inactive.

For `Cc1ccc(S(=O)(=O)Cc2nc(-c3ccc(C(=O)NCc4cccnc4)cc3)oc2C)cc1`, the Potency in experiment [1] was 65.1 nM (active); in experiment [2] it was 6.5 nM (active); in experiment [3] it was 146 nM (active); in experiment [4], 8.2 nM (active); in experiment [5], 73.1 nM (active).

Take `COc1ccc(-c2ccc(-c3cn(C(=O)N4CCCCC4c4ccccc4)nn3)cc2)cc1` (stereo not given): the compound was called inactive in experiment [1]. The max response was 1.03% in experiment [2], -8.43% in experiment [3], -8.19% in experiment [4] and 1.57% in experiment [5].

As to `CCOc1ccc2nc(SCCN3CCOCC3)[nH]c2c1`, the max response in experiment [1] was -3.31%; in experiment [2] it was -19.2%; in experiment [3], 4.78%; in experiment [4], -9.7%; in experiment [5], 0.835%.

Turning to `CC1NC(=O)CCCNC(=O)C(Cc2c[nH]c3ccccc23)NC(=O)C(C)NC(=O)C(C(C)C)NC(=O)C(C(C)c2ccccc2)NC(=O)C(C(C)C)NC1=O` (stereo not drawn) (cyclo([GABA]AV[ξPhe(βξ-Me)]VAW); configuration not given here), the max response in experiment [1] was -8.98%; in experiment [2], -4.9%; in experiment [3] it was -0.27%; in experiment [4], -4.62%; in experiment [5], -4.21%.

Consider `CN(C)C1CCN(C(=O)c2ccc(NC(=O)Nc3ccc(-c4nc(N5CCOCC5)nc(N5CCOCC5)n4)cc3)cc2)CC1`, for which the Potency in experiment [1] is 16.4 nM (active); in experiment [2], 51.7 nM (active); in experiment [3], 116 nM (active); in experiment [4] it was 58 nM (active); in experiment [5], 130 nM (active).

For `CC1OC(OC2C(O)C(OC3CCC4(C)C(CCC5(C)C4CC=C4C6CC(C)(COC7OC(CO)C(O)C(O)C7O)CC(O)C6(C)CCC45C)C3(C)C)OC(C(=O)O)C2O)C(O)C(O)C1OC1OCC(O)C(O)C1O` (stereo not given), the max response is 3.82% in experiment [1], -5.93% in experiment [2], -5.35% in experiment [3] and -0.449% in experiment [5]. Further, the result in experiment [4] was inactive.

With `OC[C@H]1O[C@@H](Oc2ccccc2)[C@H](O)[C@@H](O)[C@@H]1O`, the compound was called inactive in experiment [1] and in experiment [4]. Besides, the max response was 0.0932% in experiment [2], 3.54% in experiment [3] and -2.04% in experiment [5].

For the compound `CSc1ccc(C(=O)N[C@@H]2CCCC[C@@H]2NC(=O)CNC(=O)c2cc(C(F)(F)F)ccc2NC(=O)NC(C)C)cc1`, the max response was -1.98% in experiment [1]; -11.3% in experiment [2]; -8.38% in experiment [3]; -4.76% in experiment [4]; 0.151% in experiment [5].

Take `CC(=O)O[C@H]1CC[C@H](C)[C@@]2(C)[C@H](OC(C)=O)c3c(C)coc3C(=O)[C@H]12`: the max response is -18.1% in experiment [1]; -27.7% in experiment [2]; 2.83% in experiment [3]; 6.49% in experiment [4]; -5.72% in experiment [5].

`Cc1cc(Nc2ncc3cc(-c4c(Cl)cccc4Cl)c(=O)n(C)c3n2)ccc1F`: the Potency was 1840 nM (active) in experiment [1]; 2310 nM (active) in experiment [2]; 5800 nM (active) in experiment [3]; 2590 nM (active) in experiment [4]; 1460 nM (active) in experiment [5].

Turning to `COc1c/c(=C2\C=c3ccccc3=N2)[nH]/c1=C\c1[nH]c(C)cc1C`, the Potency is 1840 nM (active) in experiment [1]; 1300 nM (active) in experiment [2]; 4110 nM (active) in experiment [3]; 2310 nM (active) in experiment [4]; 6510 nM (active) in experiment [5].

For the compound `COc1cc2c(cc1OC)CC(=O)N(CCCNC[C@H]1Cc3cc(OC)c(OC)cc31)CC2`, the compound was called inactive in experiment [1] and in experiment [4]. Besides, the results for the max response in experiment [2], in experiment [3] and in experiment [5] were -6.01%, -2.44% and -0.121%, respectively.

With `C/C=C(/COC(=O)/C(C)=C/C)C(=O)OC(CC)c1ccc(OC)c(OC)c1` (stereo not given), the max response in experiment [1] was 3.89%; in experiment [2], 4.08%; in experiment [3] it was 3.4%; in experiment [4], 9.77%; in experiment [5], 1.56%.

For `COc1cc(O)cc(C)c1C(=O)O[C@H]1[C@@H](OC(C)=O)[C@H](n2ccc(=O)[nH]c2=O)O[C@@H]1CO`, the compound was classed as inactive in experiment [1]. For the same compound, the max response in experiment [2] was 4.85%; in experiment [3], -17.4%; in experiment [4], 7.29%; in experiment [5], 0.716%.

With `C=C1C[C@]23C[C@H]1CC[C@H]2C1=C[C@H]2OC(=O)[C@@](C)([C@H]1[C@@H]3C(=O)O)[C@H]2O`, the max response in experiment [1] is 2.1%; in experiment [2], 4.48%; in experiment [3], 1.41%; in experiment [5] it was 3.03%. Besides, the compound was classed as inactive in experiment [4].

On to `CC1(C)CCCC2(C)C=C(C(=O)O)C(O)CC12` (stereo not given), for which the call in experiment [1] was inactive. The max response in experiment [2] is -6.67%; in experiment [3], -0.18%; in experiment [4], 1.72%; in experiment [5], 1.16%.
